Assay outcomes from PubChem.
Compounds with a hit are over-represented: about 28% of the library has one in this group of screens.
CYP2C19 inhib – inhibitors of human CYP2C19; P33261; CYP2C19 Supersomes, luciferin-H EGE luminescence, 30 min; inhibition, % at 5 µM; hit rate 21% among 96,000; AID 778;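 active = CYP2C19 inhibition above a set limit at 5 µM in the primary screen, cut at about 50% in these data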
DAT uptake mod – modulates human dopamine transporter uptake under cocaine; Q01959; LLC-PK1 hDAT cells, [14C]-dopamine uptake with cocaine IC80; actives deviate in either direction; B-score at 10 µM; hit rate 1.3% among 110,000;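 active = Z score or B-score, a plate-position-corrected score, falls beyond the plate's 99.7% confidence bounds, in either direction; inactive = both scores lie inside the 99.7% bounds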
Target sequence (Q01959 whole entry, looked up): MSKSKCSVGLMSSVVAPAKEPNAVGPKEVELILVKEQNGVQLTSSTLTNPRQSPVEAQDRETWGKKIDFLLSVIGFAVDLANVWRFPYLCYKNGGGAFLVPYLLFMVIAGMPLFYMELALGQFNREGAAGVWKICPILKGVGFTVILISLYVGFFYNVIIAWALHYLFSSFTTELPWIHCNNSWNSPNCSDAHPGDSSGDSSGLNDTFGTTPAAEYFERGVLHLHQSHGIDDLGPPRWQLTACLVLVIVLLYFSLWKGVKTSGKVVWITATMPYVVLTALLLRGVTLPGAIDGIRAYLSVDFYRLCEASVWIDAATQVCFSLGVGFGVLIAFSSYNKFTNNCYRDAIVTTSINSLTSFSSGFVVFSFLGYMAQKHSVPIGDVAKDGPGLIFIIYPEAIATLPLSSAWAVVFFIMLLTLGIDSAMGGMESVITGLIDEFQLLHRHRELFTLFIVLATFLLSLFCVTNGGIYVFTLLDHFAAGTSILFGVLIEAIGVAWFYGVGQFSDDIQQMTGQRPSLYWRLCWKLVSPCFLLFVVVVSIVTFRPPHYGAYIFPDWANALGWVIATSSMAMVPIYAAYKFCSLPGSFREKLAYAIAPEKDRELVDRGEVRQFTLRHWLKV
D1 mod – D1 dopamine receptor (human) allosteric modulation. P21728. HEK293 D1, CRE-luciferase, dopamine EC30 potentiation; actives deviate in either direction. B-score at 10 µM. hit rate 5.9% among 58,000. AID 641;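 active = luminescence count or its row- and column-corrected plate score outside the 99.7% band of the plate's sample wells, on either side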
CYP2C9 inhib – human CYP2C9 inhibition. P11712. CYP2C9 Supersomes, luciferin-H conversion, luminescence. inhibition, % at 5 µM. hit rate 20% among 96,000;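 active = blocking of liver enzyme CYP2C9 beyond about 50% at 5 µM, limit read from the data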
CYP2C9 act – increases human cytochrome P450 2C9 activity | P11712 | recombinant CYP2C9, luciferin-H conversion, luminescence; stronger effect = higher value; factor 1 = untreated enzyme, 0 = blocked | activation factor at 5 µM | hit rate 1.4% among 96,000;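 active = activation factor of 2 or more for CYP2C9 at a 5 µM dose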
CYP2C19 act – increases human CYP2C19 enzyme activity. recombinant CYP2C19, luciferin-H EGE luminescence; stronger effect = higher value; 0 = fully inhibited enzyme, 1 = untreated enzyme. activation factor at 5 µM. 96,000 tested, under 10 active;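 active = activation factor of at least 2 at 5 µM in the primary screen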
Large screens that a line does not name were inactive.

O=C(NNC(=S)Nc1ccccc1)c1ccncc1	CYP2C19 inhib 70, CYP2C9 inhib 69 (no result: DAT uptake mod, D1 mod)
COc1ccc(S(=O)(=O)Nc2ccccn2)c(C)c1C	none
Cc1cccc(/C(N)=N/OC(=O)N2c3ccccc3Sc3ccccc32)c1	CYP2C9 inhib 54 (no result: D1 mod)
O=C(CN1C(=O)c2ccccc2S1(=O)=O)Nc1ccc(S(=O)(=O)N2CCCCC2)cc1	CYP2C9 inhib 62
O=C(CCN1C(=O)c2ccccc2C1=O)Nc1cccc(S(=O)(=O)N2CCCCC2)c1	CYP2C19 inhib 81.4, CYP2C9 inhib 91.5 (no result: D1 mod)
Cn1cccc1Cc1nnc(SCC(=O)Nc2ccc3c(c2)OCO3)n1CCc1ccccc1	CYP2C19 inhib 55.4, CYP2C9 inhib 57.3
COc1ccc(-c2nc3ccccc3s2)cc1O	CYP2C9 inhib 72 (no result: D1 mod)
COc1ccc(-c2csc(NC(=O)C3COc4ccccc4O3)n2)cc1OC (stereo not given)	none (no result: CYP2C19 inhib, D1 mod, CYP2C9 inhib, CYP2C9 act, CYP2C19 act)
Cc1c(N2C(=O)/C(=C3/C(=O)N(C)c4ccccc43)SC2=S)c(=O)n(-c2ccccc2)n1C	none (no result: D1 mod)
CCOC(=O)c1sc(NC(=O)C2CCCO2)c(C(=O)OCC)c1C (stereo not given)	none (no result: DAT uptake mod)
CSc1nc(N(C)NC(=O)c2ccccc2)c2ccccc2n1	CYP2C19 inhib 88, CYP2C9 inhib 65 (no result: D1 mod)
CS(=O)(=O)Nc1ccc(C(=O)NC2CCCC2)cc1	none (no result: D1 mod)
CCCCOc1ccc2c(C)cc(=O)oc2c1OCCCC	none (no result: CYP2C19 inhib, D1 mod, CYP2C9 inhib, CYP2C9 act, CYP2C19 act)
CCOc1ccc(NC(=O)CN(C)CC(=O)NC2CCCc3ccccc32)cc1OCC (stereo not given)	CYP2C9 inhib 85.8
CCN(CC)c1ccc(C(=O)OCc2cc(=O)oc3cc(O)ccc23)cc1	CYP2C19 inhib 94, CYP2C9 act 2 (no result: D1 mod)
Cc1cc(C)c(NC(=O)CS(=O)CC(=O)NC2CCCc3ccccc32)c(C)c1 (stereo not given)	none (no result: D1 mod)
CCS(=O)(=O)NCCc1cc2c(OC)ccc(OC)c2[nH]c1=O	none (no result: CYP2C19 inhib, CYP2C9 inhib, CYP2C9 act, CYP2C19 act)
O=C1Nc2ccccc2S/C1=C/Nc1cccc(Cl)c1	none (no result: D1 mod)
CSc1ccccc1NC(=O)CN(Cc1ccccc1)S(C)(=O)=O	none
Cc1ccc(-c2nnc(Nc3ccccc3)o2)cc1	D1 mod -4.19
O=C(Cc1ccccc1)Nc1nc2ccccc2[nH]1	D1 mod -5.51
N#CC1=C(SCc2ccccc2)NC(=O)CC1c1ccc(O)cc1 (stereo not given)	CYP2C19 inhib 64.8, CYP2C9 inhib 52.9
CNC(=O)c1cc2c(=O)n3cccc(C)c3nc2n(C(C)C)c1=N	none
Cc1ccnc(NS(=O)(=O)c2ccc(N=CC3=C(O)CC(C)(C)CC3=O)cc2)n1	none
NC(=O)CC(NC(=O)Cc1ccc(Br)cc1)c1ccc(NCc2ccc(F)c(F)c2)c([N+](=O)[O-])c1 (stereo not given)	none (no result: CYP2C19 inhib, D1 mod, CYP2C9 inhib, CYP2C9 act, CYP2C19 act)
Nc1nc(NCc2c(F)cccc2Cl)nn1-c1ccccc1	none
COc1ccc(CCNC(=O)c2[nH]c(C)c(C(C)=O)c2C)cc1OC	none
CCOC(=O)c1cccc(NC(=O)Cn2cnc3c2c(=O)n(C)c(=O)n3C)c1	CYP2C9 inhib 72.5
COCCn1c(-c2ccsc2)nc2c1c(=O)[nH]c(=O)n2CC(C)C	CYP2C19 inhib 55.3 (no result: D1 mod)
O=C(COc1ccc(Cl)cc1Cl)N1CCCC1	none (no result: D1 mod)
CCC(Oc1ccccc1)C(=O)N1CCN(C(=O)C(CC)Oc2ccccc2)CC1 (stereo not given)	CYP2C9 inhib 84 (no result: D1 mod)
COc1ccc(/C=C\C(=O)c2c(O)ccc3c(C)cc(=O)oc23)cc1OC	CYP2C19 inhib 68 (no result: D1 mod)
CCCOc1ccc(N2CC(C(=O)Nc3ccccc3C(=O)NCc3ccco3)CC2=O)cc1 (stereo not given)	CYP2C9 inhib 62
Cc1cc2ccccc2n1CCNC(=O)c1cccs1	CYP2C19 inhib 53
Cn1cnnc1SCC(=O)Nc1cccc(C(=O)O)c1	none (no result: DAT uptake mod, D1 mod)
O=C(Cn1cc(C(=O)c2cccs2)c2ccccc21)NCC1CCCO1 (stereo not given)	CYP2C19 inhib 67
CC(=O)Nc1cnn(Cc2ccc(Br)cc2)c1	CYP2C19 inhib 66
CCc1nnc(NC(=O)c2ccc(OC)cc2OC)s1	D1 mod -4.83
O=C(COc1ccc(-n2cnnn2)cc1)N1CCN(c2ccc(F)cc2)CC1	none
Cc1ccc(C)c(S(=O)(=O)N2CCN(C(=O)Cn3c(C(F)(F)F)nc4ccccc43)CC2)c1	none (no result: D1 mod)
CC1(C)Cn2c(nnc2-c2cccc(O)c2)S1	none
Cc1cccc(-c2nnc(SCc3ccccc3)o2)c1	none (no result: D1 mod)
CSc1nc(Oc2ccc(F)cc2)c2ccccc2n1	none (no result: D1 mod)
CCSC1=C(C#N)C(c2cccc(OC)c2)CC(=O)N1 (stereo not given)	none
Cn1cc(S(=O)(=O)N2CCN(Cc3ccccc3)CC2)c(=O)n(C)c1=O	none
Cc1nc2ccc(S(=O)(=O)N(C)CC(=O)N3CCc4ccccc4C3)cc2s1	none
Cc1ccc(Cn2ncc3c(N4CCN(c5ccccc5C)CC4)ncnc32)cc1	CYP2C19 inhib 60.1, CYP2C9 inhib 74.3
CCCNc1nc(C)cc(-c2cc(C(=O)NCc3ccccc3)on2)n1	none (no result: CYP2C19 inhib, D1 mod, CYP2C9 inhib, CYP2C9 act, CYP2C19 act)
CSc1ccc(CNc2cccc3ccccc23)cc1	CYP2C19 inhib 98.4 (no result: D1 mod)
CCOc1cccc(NC(=O)C2CC(=O)N(C)C(=Nc3cccc(F)c3)S2)c1 (stereo not given)	CYP2C19 inhib 51, CYP2C9 inhib 75 (no result: D1 mod)
CCCN(c1ccc(C(C)C)cc1)S(=O)(=O)c1c(C)noc1C	CYP2C9 inhib 82
CC(C(=O)OCn1nnc2ccccc2c1=O)N1C(=O)c2ccccc2C1=O (stereo not given)	none
CCN(CC)S(=O)(=O)c1ccc(OC)nc1	none (no result: D1 mod)
CCOC(=O)c1ccc(NS(=O)(=O)c2ccc3[nH]c(=O)[nH]c3c2)cc1	CYP2C9 inhib 75 (no result: D1 mod)
CN(CCO)C1=CC(=O)CC(C)(C)C1	none (no result: CYP2C19 inhib, D1 mod, CYP2C9 inhib, CYP2C9 act, CYP2C19 act)
COC(=O)c1cc(=O)n(Cc2ccc3c(c2)OCO3)c(=Nc2ccc(F)c(Cl)c2)s1	CYP2C9 inhib 57 (no result: D1 mod)
O=C(Nc1ccc2c(c1)OCCO2)c1ccc(Cl)c(S(=O)(=O)N2CCOCC2)c1	CYP2C19 inhib 63
CCOC(=O)N1CCN(C(=O)CCCn2c(=O)[nH]c3ccccc3c2=O)CC1	none
CC(C)CCn1nnnc1C(c1ccccc1)N1CCN(C)CC1 (stereo not given)	none
O=c1cc(NCc2ccccc2)c2ccccc2o1	CYP2C19 inhib 66.0
Cc1ccc(CNC(=O)c2ccc(C#CC(C)(C)O)s2)cc1	none (no result: D1 mod)
CCOC(=O)c1sc2nc(CC(=O)OC)nc(N3CCN(c4ccc(OC)cc4)CC3)c2c1C	CYP2C19 inhib 89, CYP2C9 inhib 96 (no result: D1 mod)
